Experimental data from PubChem BioAssay AID2796 (The Scripps Research Institute Molecular Screening Center, 2010).
In all, about 320,000 compounds went through this assay and about 8,000 (2.5%) were called active. Only a selection was taken, and actives are over-represented in it overall. Values without a mark were called inactive. No stated cut-off is given here; in the data, active means activation above about 47%; inactive means the rest.

molecular target: Aryl hydrocarbon receptor (Homo sapiens) (UniProt P35869); experiment: AHR activators, primary screen, cell-based, luminescence, luciferase reporter, human (AID 2796); settings: AHR-responsive luciferase reporter cells, at 5 µM, hits give high values;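 further: 0% = vehicle wells and 100% = reference agonist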
Sequence (P35869 whole entry, looked up): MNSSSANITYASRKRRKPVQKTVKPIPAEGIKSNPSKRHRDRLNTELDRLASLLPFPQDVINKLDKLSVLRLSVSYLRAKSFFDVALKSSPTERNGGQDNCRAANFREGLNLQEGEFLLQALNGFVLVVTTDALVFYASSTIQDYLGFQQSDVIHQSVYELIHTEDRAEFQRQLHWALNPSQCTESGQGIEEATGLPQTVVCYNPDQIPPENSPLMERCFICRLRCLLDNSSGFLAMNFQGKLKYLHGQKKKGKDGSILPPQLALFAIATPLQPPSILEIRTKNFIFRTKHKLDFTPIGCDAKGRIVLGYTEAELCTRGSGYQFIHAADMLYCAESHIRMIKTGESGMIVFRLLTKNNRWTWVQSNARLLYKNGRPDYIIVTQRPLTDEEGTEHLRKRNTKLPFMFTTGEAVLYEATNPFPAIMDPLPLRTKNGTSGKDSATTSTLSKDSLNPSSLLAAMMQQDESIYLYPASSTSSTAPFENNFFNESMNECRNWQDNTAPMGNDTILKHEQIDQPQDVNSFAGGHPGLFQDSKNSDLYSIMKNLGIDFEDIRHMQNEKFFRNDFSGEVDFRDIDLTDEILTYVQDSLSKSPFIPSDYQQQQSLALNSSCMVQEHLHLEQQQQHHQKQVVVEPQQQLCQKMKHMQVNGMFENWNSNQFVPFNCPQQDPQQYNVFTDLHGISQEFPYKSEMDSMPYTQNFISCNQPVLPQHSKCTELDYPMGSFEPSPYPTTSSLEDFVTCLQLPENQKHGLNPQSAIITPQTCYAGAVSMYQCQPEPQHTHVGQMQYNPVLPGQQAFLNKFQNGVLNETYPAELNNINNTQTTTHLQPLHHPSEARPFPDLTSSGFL

| Compound | activation |
| --- | --- |
| CCOC(=O)c1cc(C#N)c(N2CCCCC2)nc1-c1ccccc1 | 13.2% |
| O=C(Cn1cnc2ccccc2c1=O)NCC1COc2ccccc2O1 (stereo unspecified) | 0.29% |
| CN(Cc1ccccc1)C(=O)COC(=O)/C=C/c1ccc2c(c1)OCO2 | 2.59% |
| CN(C)c1ccnc(Nc2ccc(F)cc2)c1C#N | 10.8% |
| O=C(Nc1cccnc1)c1cc([N+](=O)[O-])ccc1Cl | 0.88% |
| O=C1NC(=O)C(c2ccc(Cl)cc2)N1 (stereo unspecified) | -2.18% |
| CSc1nc(C)nc2c1c(=O)n(C)c(=O)n2C | 7.77% |
| O=[N+]([O-])c1cc(S(=O)(=O)NCCc2ccccn2)ccc1Cl | -0.28% |
| O=C(Cc1ccc(F)cc1)N/N=C/c1ccc2c(c1)OCO2 | 42% |
| Cc1ccc(NC(=O)CSc2nn3c(=O)c(C)nnc3s2)cc1Cl | 72.8% (active) |
| COc1ccc(CCNC(=O)CN2C(=O)CCSc3ccccc32)c(OC)c1 | -0.88% |
| Cc1ccc(-c2noc(CSc3nnnn3-c3ccccc3)n2)cc1 | 8.65% |
| COC(=O)C1=C(N)Oc2c(oc(CO)cc2=O)C1c1c(F)cccc1Cl (stereo unspecified) | -0.25% |
| CCC1(C)Cc2c(sc3nc(SC)[nH]c(=O)c23)CO1 (stereo unspecified) | -2.64% |
| CCN(c1ccccc1)S(=O)(=O)c1ccc2[nH]c(=O)[nH]c2c1 | 7.41% |
| CSc1ncccc1C(=O)Nc1cccc(S(=O)(=O)N2CCOCC2)c1 | -0.18% |
| CCC(c1nnnn1Cc1ccco1)N(CCc1ccccc1)Cc1cc2cccc(C)c2[nH]c1=O (stereo unspecified) | 19.4% |
| COCC1CCCN(Cc2nc(-c3ccc4c(c3)OCO4)no2)C1 (stereo unspecified) | 52.6% (active) |
| CCOC(=O)N1CCN(C(=O)COCc2cc(-c3ccc4c(c3)OCO4)on2)CC1 | 0.94% |
| Cc1cccc2nc(CSc3nc4[nH]ncc4c(=O)n3-c3cccc(Cl)c3)cc(=O)n12 | 2.86% |
| O=C(Nc1ccccc1)c1ccc(NC(=O)c2cccs2)cc1 | -3.44% |
| Cc1cc(NC(=O)CCC(=O)N(CC(=O)NCC2CCCO2)c2ccccc2)no1 (stereo unspecified) | -0.82% |
| CN(C)C(=O)c1ccc(NC(=O)COC(=O)c2cc3c(s2)CCCCC3)cc1 | -0.09% |
| CN(C)c1ccc(CNC2C3CC4CC(C3)CC2C4)cc1 (stereo unspecified) | 1.86% |

| Compound | activation |
| --- | --- |
| COc1ccc2nc(Nc3nc(-c4cc5ccccc5oc4=O)cs3)sc2c1 | 56.3% (active) |
| Cc1cc(Nc2ccc(Br)cc2F)n2ncnc2n1 | 7.31% |
| Cc1cccc(NC(=O)c2nnn(-c3cccc(C(F)(F)F)c3)c2N)c1 | -4.69% |
| O=C(O)c1ccccc1-c1ccccc1C(=O)Nc1ccccc1Br | 0.17% |
| OC(COCCC12CC3CC(CC(C3)C1)C2)CN1CCCCC1 (stereo unspecified) | 0.68% |
| Clc1ccc(Cc2nnc(-c3cccs3)o2)cc1 | -4.17% |
| Cc1cccc(C)c1NC(=O)CNC(=O)Cc1ccc(Br)cc1 | 5.24% |
| CCCCNC(=O)C1(c2ccc(OC)cc2)CCOCC1 | 0.03% |
| C/C(=N\NC(=O)CNc1cccc2ccccc12)c1ccc(Br)s1 | 91.4% (active) |
| CC(C)N(Cc1nnc(-c2ccccc2Br)o1)C(=O)c1cc(Cl)nc2ccccc12 | 18.6% |
| Cc1c(/C=N\NC(=O)c2cc3ccccc3o2)c2ccccc2n1C | 26.2% |
| Cc1ccc(-n2nc3c(c2NC(=O)CCC2CCCCC2)CS(=O)C3)cc1 (stereo unspecified) | 18.5% |
| CCOC(=O)N1CCN(C(=O)c2cc3c(-c4ccc(Cl)cc4)nn(C)c3s2)CC1 | 89.2% (active) |
| COc1ccc(OC)c(S(=O)(=O)N2CCCC(C(=O)N3CCC(C(N)=O)CC3)C2)c1 (stereo unspecified) | -1.65% |
| CCCn1c(C(O)c2ccc(OCC)cc2)nc2ccccc21 (stereo unspecified) | 0.65% |
| COc1ccc(CCN(C(=O)COc2ccccc2)c2nc(-c3ccccc3)cs2)cc1OC | 23.4% |
| COc1ccc(/C=C(\NC(=O)c2ccc(OC)c(OC)c2)C(=O)NCCc2c[nH]c3ccccc23)cc1 | 13.8% |
| Cc1ccc(C(=O)Nc2ccc3c(c2)OCO3)cc1S(=O)(=O)N1CCCCC1 | 38.4% |
| CCc1nnc(NC(=O)/C=C/c2ccc(C)o2)s1 | 28.2% |
| O=C(Cc1ccccc1)N/N=C/c1ccc(Cl)cc1Cl | 1.3% |
| Cc1cccc(N=C2SC(C)CN2C(=O)CN2C(=O)NC3(CCCC3)C2=O)c1 (stereo unspecified) | 2.39% |
| CC1CCCCN1C(=O)CCS(=O)(=O)Cc1ccccc1 (stereo unspecified) | -0.28% |
| CC[C@@]12C(=O)N(c3ccccc3)C(=O)N1[C@H](c1ccc(Br)cc1)[C@@H]1C(=O)N(C(C)(C)C)C(=O)[C@@H]12 | -0.76% |
| CC(NS(=O)(=O)c1ccccc1)c1n[nH]c(=S)n1-c1ccccc1 (stereo unspecified) | 2.32% |

| Compound | activation |
| --- | --- |
| CN(C)CCN(C(=O)C1CCCCC1)c1nc2cc3c(cc2s1)OCO3 | 4.17% |
| Cc1nn(-c2ccccc2)c2[nH]c(C(F)(F)F)cc(=O)c12 | 80.4% (active) |
| CC(C)(C)OC(=O)CNC(=O)c1[nH]cnc1C(=O)N[C@@H](CCCCN)C(=O)OC(C)(C)C | 0.13% |
| O=C(CCCCn1c(=O)[nH]c2ccccc2c1=O)NCc1ccc2c(c1)OCO2 | 79.9% (active) |
| COc1ccccc1NC(=O)C1=C(C)NC2=C(C(=O)CCC2)C1c1ccc(C)o1 (stereo unspecified) | 102% (active) |
| CCCCN(C)CCC(=O)Nc1ccc(Cl)cc1 | 0.37% |
| COc1ccc(CCNC(=O)c2ccccc2OCc2ccccc2)cc1 | -0.83% |
| CSC(=S)N/N=C/c1c[nH]c2ccccc12 | 82% (active) |
| CCOC(=O)N1CCN(C(=O)c2ccc3nc4cc(Cl)ccc4c(=O)n3c2)CC1 | 5.36% |
| CC(=O)c1nn(-c2cccc(C(F)(F)F)c2)c(=O)[nH]c1=O | 0.72% |
| CC1CCN(C(=S)c2cccc([N+](=O)[O-])c2)CC1 | -3.58% |
| Cn1c(/C(C#N)=C2/CCCCCN2)nc2ccccc21 | 67.6% (active) |
| O=C(Cn1cncn1)N/N=C/c1c2ccccc2cc2ccccc12 | 84.8% (active) |
| O=C(NCCCNc1ccc([N+](=O)[O-])cc1Cl)c1ccccc1F | -0.83% |
| COc1ccc(/C=C(\C#N)c2c[nH]c3ccccc23)cc1 | 53.6% (active) |
| Cc1nn(C)c(Cl)c1CN1CCC(Oc2ccc(C(=O)N3CCCC3)cc2)CC1 | -2.1% |
| C=CCn1c(C)cc(C2=NNC(=NCC)SC2)c1C | -11% |
| COc1cccc(C(=O)Nc2cccnc2)c1OC | 19.2% |
| Cc1cccc(C(=O)N2CCN(S(=O)(=O)N3CCCCC3)CC2)c1 | 0.85% |
| O=C(CSc1nc(O)c(Cc2ccccc2)c(=O)[nH]1)Nc1nc2c(s1)CCCC2 | 1.1% |
| CCOc1ccc(NS(=O)(=O)c2ccc(Cl)c(C(=O)N(C)Cc3cccnc3)c2)cc1 | -0.23% |
| CC(NC(=O)COC(=O)c1ccc(Cl)cc1O)c1ccc(F)cc1 (stereo unspecified) | 3.35% |
| COc1ccc(S(=O)(=O)N2CCC(C(=O)NCc3ccco3)CC2)cc1C | 0.76% |
| N#C/C(=C\c1cccnc1)C(=O)Nc1ccc(SC(F)F)cc1 | 3.63% |

| Compound | activation |
| --- | --- |
| CCN(CC)CCN(C(=O)c1cc(Cl)sc1Cl)c1nc2cc3c(cc2s1)OCO3 | 72.1% (active) |
| COC(C(=O)Nc1ccc(S(=O)(=O)Nc2ccc(C)c(C)c2)cc1)c1ccccc1 (stereo unspecified) | -0.6% |
| Cc1cccc(NC(=O)c2ccc3ccccc3n2)n1 | 82.1% (active) |
| CCNC(=S)N1CCC(c2nc3cc(C)c(C)cc3[nH]2)CC1 | 84.9% (active) |
| C[C@]12CC[C@H](O)CC1=CCC1C2CC[C@@]2(C)C1CC[C@@H]2NC(=O)CCC(=O)O (stereo partly specified) | -0.38% |
| c1ccc(-n2nnnc2-c2cccnc2)cc1 | 36.3% |
| Cc1cccc(C(=O)OCC(=O)NC(C)C2CC3CCC2C3)c1O (stereo unspecified) | -0.37% |
| COc1ccc(N(CC(=O)N2CCOCC2)S(=O)(=O)c2ccccc2)cc1Cl | 0.59% |
| CC(NC(=O)Nc1ccc2c(c1)OCO2)c1ccncc1 (stereo unspecified) | 29.5% |
| Cc1ccc(-c2nnc(-n3nnc4ccccc43)c3ccccc23)cc1 | 1.43% |
| CN(C)CCCNC(=S)N1CCC(c2nc3ccccc3[nH]2)CC1 | -0.37% |
| O=C(Nc1cccc(Cl)c1)C1CCCN(c2cnccn2)C1 (stereo unspecified) | 82.4% (active) |
| COc1ccc(NC(=O)C(CC(C)C)NC(=O)C2CCC(C)CC2)cc1 (stereo unspecified) | 1.21% |
| CCN(C(=O)COC(=O)c1ccc(COc2ccc3c(C)cc(=O)oc3c2)cc1)C1CCS(=O)(=O)C1 (stereo unspecified) | 1.82% |
| COC(=O)Cn1nc(-c2ccccc2)c2cc(Cl)ccc21 | 1.76% |
| Cn1ncc(Br)c1C(=O)NC1CCCC1 | -3.04% |
| Cc1cc(C)c(S(=O)(=O)c2ccccc2)c(OC(=O)c2c(F)cccc2Cl)n1 | -0.47% |
| CCOc1ccc(OCC)c(NC(=O)CN(C)S(=O)(=O)c2cccc3nsnc23)c1 | 53.7% (active) |
| CC1CCCCC12NC(=O)N(CC(=O)Nc1ccc(S(=O)(=O)Nc3ncccn3)cc1)C2=O (stereo unspecified) | 0.23% |
| Cc1ccc(-c2nc(C#N)c(NCCCn3ccnc3)o2)cc1 | 124% (active) |
| COc1cccc(NC(=O)CC(c2ccc(OC(C)C)cc2)c2ccccc2OC)c1 (stereo unspecified) | -0.21% |
| COc1ccc(-c2csc(NC(=O)COC(=O)Cc3ccc(Cl)cc3Cl)n2)cc1 | 34.2% |
| O=C(N/N=C/c1ccco1)c1csc2c1CCCC2 | 8.16% |
| COCC(C)n1c(C)cc(C(=O)CSc2cc(C)c3ccccc3n2)c1C (stereo unspecified) | 43.7% |
